According to the supplement of paper PMC10849652:
The full data set covers some 7,900 targets. This sample favours those with a hit. About 0.6% of all pairs of compound and target were hits. A number with no mark means an inactive call.

Assays:
Assay in all cases: log2 fold change, soluble protein after heating vs DMSO (PISA); higher = thermal stabilisation; K562 cells, 10 uM, 30 min; active = over 0.2 and 3.5 SD of the protein, either way, in both replicates (recomputed)
[1] = compound: C#Cc1cccc(Nc2ncnc3cc(OCCOC)c(OCCOC)cc23)c1 [erlotinib]
Outline: (§1)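 Values are thermal stability changes relative to control samples and are taken from duplicates. They are stated as log2 fold changes. Before quantification by TMTpro 16plex LC-MS/MS with equalised channel sums, K562 cells at 2×10^6 cells/mL were treated with 10 μM compound for 30 min, heated in aliquots for 3 min across 48°C-58°C, pooled, extracted in PBS with 0.5% NP-40 at 4°C, and centrifuged at 21,000xg for 90 min to give the soluble supernatant.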

[2] = compound: C/C(=N\NC(=O)C1=CC(=CC=C1)S(=O)(=O)N2CCOCC2)/C3=C(C=CC(=C3)Cl)O
Outline: as §1

[3] = compound: C1=CC(=C(C=C1Cl)C2=NC3=NC=CN=C3C(=N2)NC4=CC=NC=C4)F
Outline: as §1

[4] = compound: C1=CC(=CC=C1C2=NC3=C(N2)C=C(C=C3)C(=O)N)OC4=CC=C(C=C4)Cl
Outline: as §1

[5] = compound: C1=CC2=C(C=CC(=C2)/C=C\3/C(=O)NC(=NCC4=CC=CS4)S3)N=C1
Outline: as §1

[6] = compound: C1=CC2=NC=CN=C2C=C1/C=C/3\C(=O)NC(=O)S3
Outline: as §1

[7] = compound: C1=CC=C(C=C1)C2=NC(=C(N2)C3=CC=NC=C3)C4=CC(=C(C=C4)Cl)O
Outline: as §1

[8] = compound: C1=CC=C2C(=C1)C3=NNC4=CC=CC(=C43)C2=O
Outline: as §1

[9] = compound: C1CCN(C1)C(=O)NC2=CC=CC(=C2)NC3=NC=C(C(=N3)NCCC4=CN=CN4)Br
Outline: as §1

[10] = compound: C1CN(CCC1(CC2=CC=C(C=C2)Cl)N)C3=NC=NC4=C3C=CN4
Outline: as §1

[11] = compound: C1COCCN1CCN2C3=CC=CC=C3N=C2NC(=O)C4=CC(=CC=C4)[N+](=O)[O-] [IRAK-1-4 Inhibitor I]
Outline: as §1

[12] = compound: C=CC(=O)N1CCC[C@@H](n2nc(-c3ccc(Oc4ccccc4)cc3)c3c(N)ncnc32)C1 [ibrutinib]
Outline: as §1

[13] = compound: CC(=O)c1cnc2ccc(-c3cc(Cl)c(O)c(Cl)c3)nc2c1N[C@H]1CC[C@H](CN(C)C)CC1
Outline: as §1

[14] = compound: CC(C)(C)Cn1c(N)nc2ccc(-c3[nH]c(C(C)(C)C)nc3-c3ccc(F)cc3)nc21 [ralimetinib]
Outline: as §1

[15] = compound: CC(C)(O)CC(=O)NCCn1ccc2ncnc(Nc3ccc(Oc4cccc(C(F)(F)F)c4)c(Cl)c3)c21
Outline: as §1

[16] = compound: CC(C)C1=C2N=C(C=C(N2N=C1)NCC3=CC=CC=C3)NCCCCCCN
Outline: as §1

[17] = compound: CC(C)C[C@@H](C=O)NC(=O)[C@H](CC(C)C)NC(=O)[C@H](CC(C)C)NC(=O)OCc1ccccc1
Outline: as §1

[18] = compound: CC(C)N(C[C@H]1O[C@@H](n2cnc3c(N)ncnc32)[C@H](O)[C@@H]1O)[C@H]1C[C@@H](CCc2nc3cc(C(C)(C)C)ccc3[nH]2)C1 [pinometostat]
Outline: as §1

[19] = compound: CC1=C(C(CC(=O)N1)C2=CC=C(C=C2)C(F)(F)F)C(=O)NC3=C(C=C4C(=C3)C=NN4)F
Outline: as §1

[20] = compound: CC1=C(C2=C(C=C1)C(=O)C3=CC=CC=C3N2CCCN)C
Outline: as §1

UniProt Q86X95, sequence (Q86X95 whole entry, looked up): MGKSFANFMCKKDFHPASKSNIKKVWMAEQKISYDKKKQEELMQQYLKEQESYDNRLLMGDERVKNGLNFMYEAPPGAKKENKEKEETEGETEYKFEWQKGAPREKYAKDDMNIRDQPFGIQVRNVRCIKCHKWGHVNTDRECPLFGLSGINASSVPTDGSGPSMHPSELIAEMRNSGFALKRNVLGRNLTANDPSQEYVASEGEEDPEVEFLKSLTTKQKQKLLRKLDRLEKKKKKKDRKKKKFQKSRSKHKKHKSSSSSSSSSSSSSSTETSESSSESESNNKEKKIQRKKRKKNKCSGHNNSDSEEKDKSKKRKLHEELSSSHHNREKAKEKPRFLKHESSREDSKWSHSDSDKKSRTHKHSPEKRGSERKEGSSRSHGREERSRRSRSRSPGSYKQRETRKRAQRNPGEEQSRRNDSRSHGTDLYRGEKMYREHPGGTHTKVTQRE
UniProt Q00587, sequence (Q00587 whole entry, looked up): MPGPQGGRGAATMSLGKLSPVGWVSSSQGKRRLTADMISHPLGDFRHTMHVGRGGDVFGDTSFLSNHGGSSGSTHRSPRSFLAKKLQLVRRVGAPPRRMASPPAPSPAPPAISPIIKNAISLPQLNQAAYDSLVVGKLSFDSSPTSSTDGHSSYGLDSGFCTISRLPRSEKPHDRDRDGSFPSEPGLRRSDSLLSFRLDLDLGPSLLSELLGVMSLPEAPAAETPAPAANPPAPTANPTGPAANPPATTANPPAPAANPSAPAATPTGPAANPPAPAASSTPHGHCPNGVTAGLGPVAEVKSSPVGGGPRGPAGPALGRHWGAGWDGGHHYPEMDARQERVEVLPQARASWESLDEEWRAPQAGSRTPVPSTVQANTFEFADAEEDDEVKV
UniProt O43529, sequence (O43529 whole entry, looked up): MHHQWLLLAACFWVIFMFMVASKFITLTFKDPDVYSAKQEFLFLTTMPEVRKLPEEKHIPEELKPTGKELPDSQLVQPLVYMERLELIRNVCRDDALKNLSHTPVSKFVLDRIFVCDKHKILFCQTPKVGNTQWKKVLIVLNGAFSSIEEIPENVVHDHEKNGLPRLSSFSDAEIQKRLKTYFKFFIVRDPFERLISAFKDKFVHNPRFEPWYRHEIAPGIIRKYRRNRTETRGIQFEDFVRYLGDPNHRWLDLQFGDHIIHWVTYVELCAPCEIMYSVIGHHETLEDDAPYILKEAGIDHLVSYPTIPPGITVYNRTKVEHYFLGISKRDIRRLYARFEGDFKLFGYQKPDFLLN
UniProt Q9Y3X0, sequence (Q9Y3X0 whole entry, looked up): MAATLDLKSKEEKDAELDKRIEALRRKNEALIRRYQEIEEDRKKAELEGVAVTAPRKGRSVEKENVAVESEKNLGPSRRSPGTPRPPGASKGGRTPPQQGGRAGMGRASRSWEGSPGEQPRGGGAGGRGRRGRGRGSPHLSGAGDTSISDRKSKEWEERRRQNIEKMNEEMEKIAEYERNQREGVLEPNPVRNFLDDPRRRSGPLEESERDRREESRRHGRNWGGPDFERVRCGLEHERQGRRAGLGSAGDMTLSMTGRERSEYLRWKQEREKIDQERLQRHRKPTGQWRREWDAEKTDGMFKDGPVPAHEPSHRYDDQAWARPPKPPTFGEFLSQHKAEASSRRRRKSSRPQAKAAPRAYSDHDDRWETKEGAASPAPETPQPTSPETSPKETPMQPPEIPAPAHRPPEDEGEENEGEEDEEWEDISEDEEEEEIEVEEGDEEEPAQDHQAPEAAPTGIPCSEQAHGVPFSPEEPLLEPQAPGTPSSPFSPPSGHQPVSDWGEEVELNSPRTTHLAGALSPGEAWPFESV
UniProt O15234, sequence (O15234 whole entry, looked up): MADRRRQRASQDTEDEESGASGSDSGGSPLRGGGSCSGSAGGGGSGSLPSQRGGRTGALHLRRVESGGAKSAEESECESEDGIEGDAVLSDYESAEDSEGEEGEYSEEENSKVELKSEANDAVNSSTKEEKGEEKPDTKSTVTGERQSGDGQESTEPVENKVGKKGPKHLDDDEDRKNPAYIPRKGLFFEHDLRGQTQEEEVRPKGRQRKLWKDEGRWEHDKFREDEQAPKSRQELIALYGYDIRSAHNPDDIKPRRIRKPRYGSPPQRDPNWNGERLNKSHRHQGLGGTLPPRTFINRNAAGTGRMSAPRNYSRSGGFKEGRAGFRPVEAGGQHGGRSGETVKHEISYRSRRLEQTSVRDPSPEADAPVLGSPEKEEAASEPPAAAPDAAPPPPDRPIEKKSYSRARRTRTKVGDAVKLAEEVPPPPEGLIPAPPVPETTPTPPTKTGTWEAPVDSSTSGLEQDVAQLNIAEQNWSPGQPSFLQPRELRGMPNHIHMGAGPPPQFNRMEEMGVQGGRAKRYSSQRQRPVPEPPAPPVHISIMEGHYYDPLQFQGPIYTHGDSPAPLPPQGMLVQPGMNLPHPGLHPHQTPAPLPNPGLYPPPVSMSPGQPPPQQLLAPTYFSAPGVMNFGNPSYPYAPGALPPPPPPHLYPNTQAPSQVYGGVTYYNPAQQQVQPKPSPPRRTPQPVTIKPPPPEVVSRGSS
UniProt Q13137, sequence (Q13137 whole entry, looked up): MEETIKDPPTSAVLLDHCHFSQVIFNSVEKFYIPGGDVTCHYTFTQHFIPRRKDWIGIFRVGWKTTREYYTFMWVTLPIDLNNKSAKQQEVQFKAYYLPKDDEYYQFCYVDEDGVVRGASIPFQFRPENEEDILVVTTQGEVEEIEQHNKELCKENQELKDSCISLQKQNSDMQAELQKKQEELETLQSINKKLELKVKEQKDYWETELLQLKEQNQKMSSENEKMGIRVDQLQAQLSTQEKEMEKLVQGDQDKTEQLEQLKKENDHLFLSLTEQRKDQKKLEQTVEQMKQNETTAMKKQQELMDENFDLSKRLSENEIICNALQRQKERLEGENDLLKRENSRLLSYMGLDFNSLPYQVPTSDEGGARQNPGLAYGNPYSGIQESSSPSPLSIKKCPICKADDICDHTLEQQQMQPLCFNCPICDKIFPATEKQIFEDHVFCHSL
UniProt P42574, sequence (P42574 whole entry, looked up): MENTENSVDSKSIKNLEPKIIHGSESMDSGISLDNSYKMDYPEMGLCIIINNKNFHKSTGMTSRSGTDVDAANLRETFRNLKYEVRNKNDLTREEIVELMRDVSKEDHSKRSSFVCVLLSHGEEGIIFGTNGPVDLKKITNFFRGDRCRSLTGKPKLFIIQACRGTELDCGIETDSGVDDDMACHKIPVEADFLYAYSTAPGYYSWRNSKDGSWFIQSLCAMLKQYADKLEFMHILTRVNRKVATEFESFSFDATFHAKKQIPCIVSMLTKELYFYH
UniProt Q00534, sequence (Q00534 whole entry, looked up): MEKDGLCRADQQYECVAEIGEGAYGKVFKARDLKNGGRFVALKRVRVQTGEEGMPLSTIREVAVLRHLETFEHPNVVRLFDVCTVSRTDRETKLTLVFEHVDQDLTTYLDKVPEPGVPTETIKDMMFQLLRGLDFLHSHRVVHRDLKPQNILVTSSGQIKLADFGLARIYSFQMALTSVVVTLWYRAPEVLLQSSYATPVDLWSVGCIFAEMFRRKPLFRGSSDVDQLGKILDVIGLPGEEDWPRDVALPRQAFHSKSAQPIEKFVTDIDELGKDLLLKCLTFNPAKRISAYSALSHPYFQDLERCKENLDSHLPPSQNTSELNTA
UniProt Q12996, sequence (Q12996 whole entry, looked up): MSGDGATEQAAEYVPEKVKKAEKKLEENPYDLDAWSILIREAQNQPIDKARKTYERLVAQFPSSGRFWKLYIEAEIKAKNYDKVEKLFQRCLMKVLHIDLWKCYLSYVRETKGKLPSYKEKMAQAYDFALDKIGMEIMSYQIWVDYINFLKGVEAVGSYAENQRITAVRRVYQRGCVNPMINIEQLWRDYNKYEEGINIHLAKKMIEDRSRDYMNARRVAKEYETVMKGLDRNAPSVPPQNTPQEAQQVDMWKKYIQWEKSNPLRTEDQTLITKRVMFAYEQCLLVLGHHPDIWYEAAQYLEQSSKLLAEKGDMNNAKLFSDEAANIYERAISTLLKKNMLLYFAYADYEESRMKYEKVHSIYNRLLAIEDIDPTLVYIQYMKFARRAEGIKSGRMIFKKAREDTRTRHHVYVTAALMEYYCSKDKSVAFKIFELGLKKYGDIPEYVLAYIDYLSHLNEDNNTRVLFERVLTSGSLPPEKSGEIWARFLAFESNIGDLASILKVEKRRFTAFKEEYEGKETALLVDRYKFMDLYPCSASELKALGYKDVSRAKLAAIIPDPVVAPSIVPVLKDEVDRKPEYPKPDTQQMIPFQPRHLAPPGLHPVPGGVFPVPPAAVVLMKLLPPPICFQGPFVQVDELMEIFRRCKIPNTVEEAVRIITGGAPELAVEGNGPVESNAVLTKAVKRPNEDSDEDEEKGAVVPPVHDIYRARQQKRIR
UniProt Q14790, sequence (Q14790 whole entry, looked up): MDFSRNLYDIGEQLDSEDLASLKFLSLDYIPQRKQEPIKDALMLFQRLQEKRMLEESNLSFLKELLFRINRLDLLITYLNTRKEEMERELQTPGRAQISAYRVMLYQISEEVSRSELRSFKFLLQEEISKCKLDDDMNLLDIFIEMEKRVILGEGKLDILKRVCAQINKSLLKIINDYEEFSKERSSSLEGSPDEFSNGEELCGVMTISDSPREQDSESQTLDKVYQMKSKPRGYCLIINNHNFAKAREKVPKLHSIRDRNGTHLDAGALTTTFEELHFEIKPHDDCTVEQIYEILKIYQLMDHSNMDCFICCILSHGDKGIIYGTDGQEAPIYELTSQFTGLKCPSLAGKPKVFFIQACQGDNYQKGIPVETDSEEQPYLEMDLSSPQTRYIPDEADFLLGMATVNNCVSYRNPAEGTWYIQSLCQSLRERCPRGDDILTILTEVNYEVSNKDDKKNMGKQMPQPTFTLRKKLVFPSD
UniProt P08962, sequence (P08962 whole entry, looked up): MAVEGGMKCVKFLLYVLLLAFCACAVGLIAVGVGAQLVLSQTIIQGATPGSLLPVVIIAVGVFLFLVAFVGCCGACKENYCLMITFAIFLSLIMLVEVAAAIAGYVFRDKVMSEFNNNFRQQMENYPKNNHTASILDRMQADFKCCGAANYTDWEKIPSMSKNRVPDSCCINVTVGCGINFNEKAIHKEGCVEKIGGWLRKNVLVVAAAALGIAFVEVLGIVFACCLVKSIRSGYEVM

Target	log2 fold change [1]	log2 fold change [2]	log2 fold change [3]	log2 fold change [4]	log2 fold change [5]	log2 fold change [6]	log2 fold change [7]	log2 fold change [8]	log2 fold change [9]	log2 fold change [10]	log2 fold change [11]	log2 fold change [12]	log2 fold change [13]	log2 fold change [14]	log2 fold change [15]	log2 fold change [16]	log2 fold change [17]	log2 fold change [18]	log2 fold change [19]	log2 fold change [20]
CASP8 isoform 9 (UniProt Q14790)	-0.008	0.056	-0.055	-0.023	0.021	0.052	-0.078	0.104	-0.051	-0.014	-0.056	-0.027	0.098	-0.058	-0.092	-0.264	-0.025	0.124	0.028	0
CALCOCO2 isoform 4 (UniProt Q13137)	-0.081	0.018	-0.08	0.059	0.022	-0.043	-0.003	-0.057	-0.016	-0.052	0.004	-0.016	-0.09	0.045	-0.005	-0.599 (active)	0.115	0.054	0.045	-0.065
CHCHD4 isoform 2 (UniProt Q8N4Q1)	-0.071	0.102	-0.045	-0.036	-0.067	0.012	-0.022	0.053	-0.678	0.177	0.056	0.003	0.096	-0.003	0.002	0.075	0.03	-0.024	-0.011	-0.18
CTBS (UniProt Q01459)	0.037	-0.008	-0.1	-0.023	0.039	0.013	-0.089	-0.002	-0.083	0.048	0.073	0.067	-0.082	-0.035	0.018	-0.151	-0.028	-0.009	0.1	-0.061
CASP2 (UniProt P42575)	0.069	-0.007	0.056	-0.011	0.054	-0.025	-0.011	0.028	0.004	-0.053	0.017	0.027	0	-0.074	-0.073	-0.082	0.072	-0.013	-0.016	0.091
CPQ (UniProt Q9Y646)	0.013	0.002	0.051	0	0.05	0.004	0.07	0	-0.027	0.125	0.095	0.01	-0.034	-0.011	0.003	0.049	-0.032	0.007	0.023	0.006
CASC3 (UniProt O15234)	-0.084	-0.166	-0.066	0.068	0	-0.047	0.023	-0.29	0.089	0.022	-0.014	0.1	0.582 (active)	0.07	-0.023	0.411	-0.036	-0.005	0.012	0.206
CDK16 isoform 2 (UniProt Q00536)	-0.072	-0.025	-0.023	-0.07	0.043	-0.016	-0.024	0.121	0.139	-0.029	-0.029	-0.018	0.843 (active)	0.05	-0.031	0.069	0.059	0.016	-0.03	0.025
COASY isoform 2 (UniProt Q13057)	-0.022	0.1	0.042	-0.067	0.032	0.01	0.076	0.043	-0.011	0.092	0.039	0.004	-0.016	-0.032	-0.063	0.037	-0.02	0.005	-0.018	0.079
CDC42EP1 (UniProt Q00587)	0.09	0.063	0.006	0.115	0.136	-0.011	-0.005	-0.086	-0.133	-0.001	0.097	0.086	-0.527 (active)	0.076	-0.104	-0.43 (active)	-0.009	-0.043	-0.054	-0.055
CPT1A (UniProt P50416)	-0.008	0.042	-0.111	0.008	-0.028	-0.096	0	0.081	-0.055	0.076	-0.163	-0.024	-0.103	0.05	0.049	0.195	-0.03	0.06	-0.109	-0.047
C22orf39 (UniProt Q6P5X5)	-0.256	-0.02	-0.018	0.02	-0.014	0.051	-0.023	-0.004	0.037	0.02	0.12	0.033	-0.069	-0.104	0.018	-0.587 (active)	0.126	0.035	0.014	0.213
CD63 (UniProt P08962)	0.01	0.024	-0.045	-0.089	-0.027	0.069	0.009	0.002	0.004	0.034	0.022	0.036	0.032	0.047	0.006	0.081	0.056	0.007	0.017	0.003
CSTF3 (UniProt Q12996)	-0.038	0.012	-0.003	0.015	0.014	0.077	-0.032	0.035	0.027	-0.027	0.087	0	0.019	-0.052	-0.026	0.132	-0.012	0.021	-0.018	0.262 (active)
CCDC9 (UniProt Q9Y3X0)	0.017	-0.116	-0.036	0.047	-0.045	0.034	0.027	-0.02	0.062	0.034	-0.05	0.078	0.173	0.031	0.053	0.105	0.087	-0.024	0.021	0.296 (active)
CHST10 (UniProt O43529)	0.013	-0.168	-0.144	-0.058	-0.111	0.03	0.067	0.101	0.008	0.06	0.056	-0.062	-0.135	0.059	0.042	-0.435 (active)	-0.003	0.082	0.025	0.036
CASP3 (UniProt P42574)	-0.014	-0.021	0.238	0.006	-0.005	-0.001	0.086	0.015	-0.028	0.093	0.074	0.008	0	-0.022	0.043	0.048	0.067	-0.076	0.011	0.05
CAVIN1 (UniProt Q6NZI2)	-0.06	-0.085	-0.309	0.121	-0.04	-0.002	0.274	0.07	0.062	-0.137	-0.064	-0.002	0.011	0.393	0	-0.156	-0.011	0.2	0.06	-0.437 (active)
CLASP2 isoform 3 (UniProt O75122)	0.014	0.136	0.066	0.032	0.081	-0.013	-0.01	0.006	-0.063	0.041	-0.047		-0.297 (active)	0.009	-0.056	-0.036	0.046	0.018	0.023	0.046
CELF2 isoform 3 (UniProt O95319)	-0.042	-0.044	0	0.045	0.004	0.047	0.021	0.064	-0.022	0.086	0.009	-0.022	0.009	0.055	-0.003	-0.015	0.249	-0.047	-0.027	0.418 (active)
CDK6 (UniProt Q00534)	-0.035	0	-0.053	0.02	0.027	0.018	-0.031	0.04	0.017	-0.034	-0.014	0.031	0.107	0.009	-0.009	-0.026	0.086	0.062	0.02	-0.019
CLUH (UniProt O75153)	0.08	0	0.318	-0.042	0.137	0.324 (active)	0.03	0.058	-0.043	-0.027	0.107		0.467 (active)	0.028	-0.048	-0.179	-0.009	0.045	-0.094	0.095
CIR1 (UniProt Q86X95)	-0.008	-0.035	-0.254	0.055	-0.054	-0.029	-0.144	-0.016	-0.008	0.002	-0.023	0.121	-0.05	0.083	0.128	0.198	0.175	0.169		0.022
CLCN3 isoform 2 (UniProt P51790)	0.008	0.089	0.059	0.044	0.024	-0.002	0.025	-0.017	-0.012	0.033	0.005		-0.008	0.026	-0.043	-0.049	-0.066	-0.043	-0.012	0.051
